The source of these data is PubChem BioAssay (Tox21).

A short description of test [1]: qHTS assay to identify small molecule agonists of the estrogen receptor alpha (ER-alpha) signaling pathway in the presence of an antagonist - cell viability counter screen (AID 1259386). For activity change, negative = cytotoxicity: series mostly up to about 92 µM.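 Note: cells exposed to compounds for 22 h at 37 °C before the viability read; nearly all actives have a fitted effect of over 30% in size.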 Note: potency is the fitted concentration of half-maximal effect. In a few lines: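 The test measures whether compounds kill ER-alpha reporter cells (VM7Luc4E2) under antagonist co-treatment (ICI-182,780, 10.0nM). Fluorescence from CellTiter-Fluor is read after a 22hr exposure.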
(qHTS replaces the single test concentration by a dilution series.)

Test [2] addresses Progesterone receptor (Homo sapiens) (UniProt P06401). Put plainly: qHTS assay to identify small molecule agonists of the progesterone receptor (PR) signaling pathway (AID 1346784; calls by dose curve; note: nearly all actives have a fitted effect of over 30% in size). In a few lines: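 Agonist qHTS: compounds pinned onto 3,000 PR-UAS-bla HEK 293T cells per well in charcoal-stripped serum medium, 16hr at 37C, then beta-lactamase activity measured by LiveBLAzer FRET fluorescence after 2 hours at room temperature.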

A short description of test [3]: qHTS assay to identify small molecule antagonists of the progesterone receptor (PR) signaling pathway - cell viability counter screen (AID 1346798). Note: series mostly up to about 92 µM; nearly all actives have a fitted effect of over 50% in size. The procedure, abridged:
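Cytotoxicity read as CellTiter-Glo luminescence (30 min, room temperature) in the same wells as the beta-lactamase readout. HEK293T PR-UAS-bla cells in charcoal-stripped 2% FBS received compound and R5020, then 16 h at 37C, 5% CO2.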

The nature of test [4]: qHTS assay to identify small molecule antagonists of the TGF-beta/Smad signaling pathway - cell viability counter screen (AID 1346824). Note: nearly all actives have a fitted effect of over 50% in size. In a few lines:
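Cytotoxicity counter-screen run in the same wells as the beta-lactamase Smad reporter read: CellTiter-Glo luminescence after 30 min at room temperature. HEK 293T SBE-bla cells had 5 hr compound exposure at 37 C with TGF-beta1 (0.25 ng/mL stock).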

A short description of test [5]: qHTS assay to identify small molecule agonists of the TGF-beta/Smad signaling pathway - cell viability counter screen (AID 1346829). Note: top concentration of the series differs between compounds; nearly all actives have a fitted effect of over 45% in size. The procedure, abridged:
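In parallel with the Smad reporter read, viability of HEK 293T cells stably carrying SBE-bla is quantified by ATP luminescence following 5 hr compound treatment.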

Test [6] concerns the target Thyrotropin-releasing hormone receptor (Homo sapiens) (UniProt P34981). Put plainly: qHTS assay to identify small molecule antagonists of the thyrotropin-releasing hormone receptor (TRHR) signaling pathway (AID 1346877; active = well fitted inhibition curve with a large enough effect in the repeat runs, not every such curve was filed as active; note: series mostly up to about 51 µM). In a few lines: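 Overnight-plated (18 h, 37 °C) HEK293 cells expressing TRHR were dye-loaded 2 h, treated with compound, then stimulated with TRH at 1 nM final. Fluorescence intensity was captured every second for 3 min.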

For test [7] the target is unchanged. Put plainly: qHTS assay to identify small molecule agonists of the thyrotropin-releasing hormone receptor (TRHR) signaling pathway (AID 1346891; calls by dose curve; note: series mostly up to about 58 µM). The procedure, abridged:
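Agonist-mode intracellular calcium readout: kinetic fluorescence over 3 min at 1 s intervals after compound addition to TRHR-HEK293 cells (18 h seeded, 2 h dye-loaded at 37 C). Fifteen concentrations, triplicates.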

A short description of test [8]: Human pregnane X receptor (PXR) small molecule agonists, qHTS cell viability counter screen (AID 1346977). Note: nearly all actives have a fitted effect of over 50% in size. Note: potency is the fitted concentration of half-maximal effect. In a few lines:
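Same-well viability read: CellTiter-Fluor added after 23 hr compound exposure, fluorescence measured 1 hr later. Cells were PXR-Luc HepG2 seeded at 2,000/well in 5% charcoal-stripped FBS medium, rested 5 hr before dosing at 37 C.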

Test [9] is described as follows: Caspase-3/7 induction in HepG2 cells by small molecules, qHTS assay (AID 1346978). Note: nearly all actives have a fitted effect of over 15% in size. Note: potency is the fitted concentration of half-maximal effect. In a few lines:
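Caspase-3/7 induction was measured by Caspase-Glo 3/7 luminescence (30 min, room temperature) after a 17 hr compound exposure of wild-type HepG2 cells seeded at 2,000 per well and pre-incubated 5 hr.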

Test [10] concerns the target Nuclear receptor subfamily 1 group I member 2 (Homo sapiens) (UniProt O75469). Put plainly: Human pregnane X receptor (PXR) small molecule agonists, qHTS assay (AID 1346982). Note: nearly all actives have a fitted effect of over 35% in size. Note: potency is the fitted concentration of half-maximal effect. The procedure, abridged: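 Stable HepG2 line reporting PXR-mediated CYP3A4 expression via luciferase. Treatment: 24 hr with compounds in DMSO at 37 C. Detection: ONE-Glo luminescence.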
Test [11] deals with Cytochrome P450 2D6 (Homo sapiens) (UniProt P10635). Put plainly: Cytochrome P450 Family 2 Subfamily D Member 6 (CYP2D6) small molecule antagonists: luciferase reporter qHTS assay (AID 1671196). Note: nearly all actives have a fitted effect of over 50% in size. Note: potency is the fitted concentration of half-maximal effect. In a few lines:
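Chemicals tested for interference with CYP2D6 activity; proluciferin substrate, NADPH regeneration, 1 h at room temperature, luminescent detection.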
For orientation: A reporter such as luciferase makes a cellular process visible.

Test [12] is described as follows: qHTS assay to identify small molecule agonists of the progesterone receptor (PR) signaling pathway - cell viability counter screen (AID 1346799; calls by dose curve; note: nearly all actives have a fitted effect of over 45% in size). The procedure, abridged: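 Cytotoxicity measured by CellTiter-Glo luminescence (30 min, RT) in the same wells as the PR beta-lactamase agonist read. Those HEK293T cells had 16 h compound treatment at 37 C in 2% charcoal-stripped FBS medium.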

The nature of test [13]: Caspase-3/7 induction in CHO-K1 cells by small molecules, qHTS cell viability counter screen (AID 1346979). Note: nearly all actives have a fitted effect of over 35% in size. Note: potency is the fitted concentration of half-maximal effect. In a few lines: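 Cytotoxicity counter screen: CellTiter-Fluor added to compound-treated wild-type CHO-K1 cells at 16 h (37C, 5% CO2), fluorescence measured 1 h later; same wells as caspase-3/7 measurement.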
Test [14] can be described thus: Caspase-3/7 induction in HepG2 cells by small molecules, qHTS cell viability counter screen (AID 1346981). For activity change, negative = cytotoxicity: series mostly up to about 92 µM. Note: nearly all actives have a fitted effect of over 30% in size. Note: potency is the fitted concentration of half-maximal effect. The procedure, abridged:
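Treatment of HepG2 cells with DMSO-delivered compounds ran 16 hr at 37 C following a 5-hr pre-incubation of 2,000 cells/well. CellTiter-Fluor fluorescence, read after 1 hr, served as the viability measure in a qHTS format.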

Test [15] can be described thus: Caspase-3/7 induction in CHO-K1 cells by small molecules, qHTS assay (AID 1346980). Note: nearly all actives have a fitted effect of over 15% in size. In a few lines:
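Luminescent Caspase-Glo 3/7 read (30min, room temperature) quantified apoptosis induction. Cells were wild-type CHO-K1, treated with compound for 17hr at 37 C and 5% CO2.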

Test [16] in a line: qHTS assay to identify small molecule agonists of the TGF-beta/Smad signaling pathway (AID 1346859; active = well fitted activation curve with a large enough effect in the signal ratio in the repeat runs, not every such curve was filed as active; the % refers to the signal ratio; note: series mostly up to about 77 µM). The procedure, abridged:
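Fluorescence (ex 405 nm; em 460 and 530 nm) was read 2 h after LiveBLAzer FRET substrate at RT. The preceding compound treatment of overnight-plated SBE-bla HEK293T cells lasted 5 h at 37 C.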

Each structure is given as a SMILES string. Inconclusive results are not listed. Calls of active or inactive are those of the source. Unless noted, calls come from the whole dose curve; as a rule, active = well fitted curve in the direction sought with a large enough effect in the repeat runs; inconclusive = weak or mixed curves; inactive = no such curve, though single readings can be large; an effect the other way counts as inactive or inconclusive.
% is set by controls: 0 for no effect and ±100 for the full control effect.

Chain of Progesterone receptor (Homo sapiens) (P06401 whole entry, looked up): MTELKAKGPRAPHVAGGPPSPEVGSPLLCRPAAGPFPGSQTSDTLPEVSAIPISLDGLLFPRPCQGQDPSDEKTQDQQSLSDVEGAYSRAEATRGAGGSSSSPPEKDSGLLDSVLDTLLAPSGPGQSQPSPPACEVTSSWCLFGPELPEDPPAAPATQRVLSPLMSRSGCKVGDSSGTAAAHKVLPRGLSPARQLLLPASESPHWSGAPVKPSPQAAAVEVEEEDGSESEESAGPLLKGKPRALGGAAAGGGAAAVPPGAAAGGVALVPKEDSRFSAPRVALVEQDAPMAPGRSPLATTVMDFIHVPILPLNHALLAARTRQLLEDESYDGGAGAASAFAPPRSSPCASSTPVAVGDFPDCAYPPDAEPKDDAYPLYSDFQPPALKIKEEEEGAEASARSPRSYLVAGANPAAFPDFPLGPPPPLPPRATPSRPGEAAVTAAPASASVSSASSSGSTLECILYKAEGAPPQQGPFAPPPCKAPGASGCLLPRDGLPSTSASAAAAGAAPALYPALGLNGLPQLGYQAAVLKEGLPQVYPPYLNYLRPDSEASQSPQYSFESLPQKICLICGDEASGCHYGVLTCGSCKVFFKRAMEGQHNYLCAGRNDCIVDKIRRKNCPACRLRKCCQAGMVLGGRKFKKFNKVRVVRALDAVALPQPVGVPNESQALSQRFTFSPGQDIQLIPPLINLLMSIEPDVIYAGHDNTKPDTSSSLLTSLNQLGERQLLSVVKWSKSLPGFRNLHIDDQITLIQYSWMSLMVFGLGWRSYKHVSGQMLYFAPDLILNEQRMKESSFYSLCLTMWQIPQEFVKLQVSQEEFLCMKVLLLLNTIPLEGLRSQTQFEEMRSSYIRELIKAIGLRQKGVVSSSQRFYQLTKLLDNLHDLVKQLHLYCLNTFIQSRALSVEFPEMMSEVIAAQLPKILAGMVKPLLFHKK
Chain of Thyrotropin-releasing hormone receptor (Homo sapiens) (P34981 whole entry, looked up): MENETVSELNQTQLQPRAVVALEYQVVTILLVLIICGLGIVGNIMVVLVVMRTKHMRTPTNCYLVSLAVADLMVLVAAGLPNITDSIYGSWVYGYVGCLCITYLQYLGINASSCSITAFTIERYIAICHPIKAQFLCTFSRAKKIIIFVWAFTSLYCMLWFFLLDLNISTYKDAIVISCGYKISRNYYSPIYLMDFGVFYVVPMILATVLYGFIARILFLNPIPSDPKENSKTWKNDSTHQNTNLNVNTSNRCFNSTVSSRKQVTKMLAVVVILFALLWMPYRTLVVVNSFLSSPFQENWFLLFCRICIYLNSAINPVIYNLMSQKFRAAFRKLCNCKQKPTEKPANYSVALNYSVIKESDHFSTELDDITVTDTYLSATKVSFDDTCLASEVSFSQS
Chain of Cytochrome P450 2D6 (Homo sapiens) (P10635 whole entry, looked up): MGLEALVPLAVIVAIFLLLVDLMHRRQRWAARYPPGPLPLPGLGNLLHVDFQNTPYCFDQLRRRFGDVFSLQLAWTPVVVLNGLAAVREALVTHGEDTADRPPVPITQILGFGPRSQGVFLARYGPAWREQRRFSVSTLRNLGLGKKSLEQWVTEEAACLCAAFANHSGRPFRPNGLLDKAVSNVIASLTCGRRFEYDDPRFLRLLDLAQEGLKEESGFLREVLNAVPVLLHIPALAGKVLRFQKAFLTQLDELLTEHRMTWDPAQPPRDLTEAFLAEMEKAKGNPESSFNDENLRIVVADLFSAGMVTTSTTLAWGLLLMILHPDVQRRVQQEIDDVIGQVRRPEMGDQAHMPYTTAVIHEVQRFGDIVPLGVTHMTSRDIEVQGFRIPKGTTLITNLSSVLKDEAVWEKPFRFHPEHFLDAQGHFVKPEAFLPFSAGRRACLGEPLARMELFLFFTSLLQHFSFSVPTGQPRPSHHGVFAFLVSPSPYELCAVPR
Chain of Nuclear receptor subfamily 1 group I member 2 (Homo sapiens) (O75469 whole entry, looked up): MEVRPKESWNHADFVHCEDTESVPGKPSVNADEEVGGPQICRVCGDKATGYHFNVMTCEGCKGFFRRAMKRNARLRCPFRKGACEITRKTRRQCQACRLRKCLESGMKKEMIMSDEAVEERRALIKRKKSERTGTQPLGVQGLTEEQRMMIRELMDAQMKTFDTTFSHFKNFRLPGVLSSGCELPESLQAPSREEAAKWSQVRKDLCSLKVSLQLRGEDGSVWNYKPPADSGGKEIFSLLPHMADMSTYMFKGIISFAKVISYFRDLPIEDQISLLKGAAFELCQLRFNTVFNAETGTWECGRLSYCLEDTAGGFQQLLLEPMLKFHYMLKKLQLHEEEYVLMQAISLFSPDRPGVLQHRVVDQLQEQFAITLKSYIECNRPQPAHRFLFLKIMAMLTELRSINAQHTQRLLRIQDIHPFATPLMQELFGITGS

For the molecule `CCCCCCCCCCCCOC(=O)c1ccc(O)cc1`, the Potency result in test [1], in [2], in test [3], in [4], in [5] and in test [6] was “inactive” each time. In addition, the Potency entry in test [8] is “inactive”. Further, the call in test [7] was inactive. Further, the Potency in test [9] was 54.9 µM (active); in test [10] it was 27.5 µM (active); in test [11], 11.3 µM (active).
In the case of `CCn1c2ccccc2c2cc([N+](=O)[O-])ccc21`, the Potency entry in test [1], in test [2], in test [12], in test [4], in test [5] and in test [6] was “inactive” each time. Besides, the Potency entry in test [8], in [9], in test [13], in test [14] and in test [11] was “inactive” in each case. The molecule was called inactive in [7]. Besides, the Potency in test [10] was 19.3 µM (active).
With `CCOC(=O)c1ccc(C2CCC(NC[C@H](O)COc3ccc(O)c(NS(C)(=O)=O)c3)CC2)cc1` (some centres undefined), the Potency entry in test [1], in [2], in test [12], in test [4], in [15] and in test [10] was “inactive” throughout. For the same molecule, the Potency was 56.4 µM (active) in test [8] and 58.4 µM (active) in [11].
As for `O=[N+]([O-])c1ccc(O)cc1C(F)(F)F`, the Potency was 27.3 µM (active) in test [1], 24.3 µM (active) in test [13], 43.3 µM (active) in test [14] and 14.2 µM (active) in [11]. For the same molecule, the Potency result in test [2], in [3], in test [4], in test [5], in test [6] and in [9] was “inactive” each time. Moreover, in [15], the Potency entry is “inactive”. For the same molecule, the outcome in [7] was inactive.
As to `COc1ccc(-c2coc3cc(O)ccc3c2=O)cc1`, the Potency entry in test [1], in [2], in test [4], in test [5], in test [16] and in test [6] was “inactive” in each case. Moreover, the Potency result in test [8], in test [9], in test [13] and in [14] was “inactive” each time. Also, in test [7], the call was inactive. Also, in [10], the Potency is 1.37 µM (active).
`C=C(C)C(=O)OCCCCCCCCCC`: the Potency entry in [1], in test [2], in test [4], in test [5], in test [16] and in test [6] was “inactive” throughout. Besides, the Potency entry in [9] and in test [11] was “inactive” each time. Also, the molecule was called inactive in [7]. For the same molecule, the Potency in test [8] was 48.9 µM (active); in test [13], 54.9 µM (active); in [14] it was 61.6 µM (active); in test [10], 30.9 µM (active).
As for `CC(C)(C)CC(C)(C)c1ccc(Nc2ccc(C(C)(C)CC(C)(C)C)cc2)cc1`, the activity change, negative = cytotoxicity in test [1] is 1.15% [at 8.39 µM] (inactive); in test [3] it was -7.66% [at 8.39 µM] (inactive); in test [13], 5.88% [at 8.39 µM] (inactive); in test [14], 3.23% [at 8.39 µM] (inactive). Besides, the activation in test [2] was -0.254% [at 8.39 µM] (inactive); in [16] it was 1.28% [at 6.97 µM] (inactive); in [7], -0.0029% [at 5.23 µM] (inactive); in test [10] it was 4.4% [at 8.39 µM] (inactive). Also, the viability change, negative = cytotoxic in [4] was 15.5% [at 6.97 µM] (inactive). Besides, in [6], the activity, negative = inhibition was -2.04% [at 4.65 µM] (inactive). Further, in [9], the caspase activation is 1.74% [at 8.39 µM] (inactive). Besides, in test [15], the caspase-3/7 activation was 2.02% [at 8.39 µM] (inactive).
`CC1(C)CCC[C@]2(C)[C@H]3CC(=O)O[C@]3(C)CC[C@@H]12`: the Potency entry in [1], in test [2], in test [12], in test [4], in test [5] and in [6] was “inactive” each time. For the same molecule, the Potency entry in test [8], in test [9], in [13], in [15] and in test [14] was “inactive” each time. For the same molecule, in [7], the molecule was classed as inactive. Also, in test [10], the Potency was 30.6 µM (active).
Regarding `OCCN1CCN(CCCN2c3ccccc3Sc3ccc(C(F)(F)F)cc32)CC1`, the Potency entry in test [1], in [2], in test [4], in [5], in test [16] and in [6] was “inactive” in each case. In [10], the Potency entry is “inactive”. Further, the result in test [7] was inactive. For the same molecule, the Potency in [8] is 33.5 µM (active); in [13], 29.8 µM (active).
